The source of these data is PubChem BioAssay (EPA / NIEHS).

What all share (conditions): mRNA level, 48 h; actives raise or lower the signal
Read-out in assay [1]: Bcl-2 (BAD) gene, BAD (gene 572)
Description: LTEA_HepaRG_BAD: Life Technologies and Expression Analysis (LTEA) Assay for Bcl-2 (BAD) gene using HepaRG (AID 2283469). Summed up: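 Read-out: qRT-PCR of BAD mRNA, normalized to three housekeeping genes. Human HepaRG cultures got 48 h chemical exposure in 0.5% DMSO, duplicate eight-point half-log series topping at 100 uM. Gain or loss of signal fitted versus DMSO vehicle.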

Read-out in assay [2]: adenosine kinase (ADK) gene, ADK (gene 132)
Description: LTEA_HepaRG_ADK: Life Technologies and Expression Analysis (LTEA) Assay for adenosine kinase (ADK) gene using HepaRG (AID 2283471). Put shortly: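 ADK expression quantified by qRT-PCR, normalised to three housekeeping genes, after 48 h exposure of HepaRG cells to eight concentrations (top 100 uM, half-log steps, duplicate, 0.5% DMSO). Up- or down-regulation fitted relative to vehicle.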

Read-out in assay [3]: Alpha-fetoprotein (AFP) gene, AFP (gene 174)
Description: LTEA_HepaRG_AFP: Life Technologies and Expression Analysis (LTEA) Assay for Alpha-fetoprotein (AFP) gene using HepaRG (AID 2283472). Summed up:
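Measures AFP mRNA change in HepaRG after 48 h chemical exposure (8 half-log concentrations, highest 100 uM, 0.5% DMSO). Fold change relative to DMSO, fitted in both directions.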

Read-out in the next assay: BCL2L11 (gene 10018)
Description: LTEA_HepaRG_BCL2L11: Life Technologies and Expression Analysis (LTEA) Assay for Bcl-2 (BCL2L11) gene using HepaRG (AID 2283473). Put shortly: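 Read-out is BCL2L11 transcript level by qRT-PCR, normalized to three housekeeping genes and fitted bidirectionally against 0.5% DMSO vehicle. HepaRG cells received chemicals for 48 h in serum-free induction medium, 100 uM down in half-log dilutions.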

Read-out in assay [4]: Apolipoprotein A-V (APOA5) gene, APOA5 (gene 116519)
Description: LTEA_HepaRG_APOA5: Life Technologies and Expression Analysis (LTEA) Assay for Apolipoprotein A-V (APOA5) gene using HepaRG (AID 2283474). Put shortly: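 Readout is APOA5 transcript level by qRT-PCR on Fluidigm dynamic arrays, normalized to three housekeeping genes. HepaRG cultures received chemicals for 48 h at up to 100 uM (half-log steps, 0.5% DMSO), with gain or loss scored relative to DMSO.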

Read-out in assay [5]: Apoptosis regulator Bcl-2 (Homo sapiens) (UniProt P10415)
Description: LTEA_HepaRG_BCL2: Life Technologies and Expression Analysis (LTEA) Assay for Bcl-2 gene using HepaRG (AID 2283475).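 Also: BCL2 transcript by TaqMan qRT-PCR normalised to ACTB GAPDH and POLR2A.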 Summed up:
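Each chemical was tested in duplicate on HepaRG cultures held in serum-free induction medium for 48 h, highest concentration 100 uM with half-log dilutions. Transcript levels came from multiplexed qRT-PCR, normalised to housekeeping genes; activity was scored in either direction relative to DMSO.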

Read-out in assay [6]: Bcl-2 (BID) gene, BID (gene 637)
Description: LTEA_HepaRG_BID: Life Technologies and Expression Analysis (LTEA) Assay for Bcl-2 (BID) gene using HepaRG (AID 2283476). Summed up: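 Assay used HepaRG hepatic cells treated 48 h in serum-free medium with half-log dilutions from 100 uM. Endpoint: BID mRNA, qRT-PCR, normalized to ACTB/GAPDH/POLR2A.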

Read-out in the next assay: Caspase-3 (Homo sapiens) (UniProt P42574)
Description: LTEA_HepaRG_CASP3: Life Technologies and Expression Analysis (LTEA) Assay for cysteine-aspartic acid protease (CASP3) using HepaRG (AID 2283477). Put shortly:
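Read-out is CASP3 mRNA level by TaqMan qRT-PCR in human HepaRG cells after 48 h chemical exposure. Eight half-log concentrations topping at 100 uM were tested in 0.5% DMSO; gain or loss was fitted relative to DMSO.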

Read-out in assay [7]: Cytochrome P450 (CYP24A1), CYP24A1 (gene 1591)
As to the kind of experiment: LTEA_HepaRG_CYP24A1: Life Technologies and Expression Analysis (LTEA) Assay for Cytochrome P450 (CYP24A1) using HepaRG (AID 2283478). Summed up: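 HepaRG, 48 h chemical exposure, 8-pt half-log CRC from 100 uM, 0.5% DMSO vehicle, duplicates. Endpoint: CYP24A1 mRNA by Fluidigm TaqMan qRT-PCR, normalized ACTB/GAPDH/POLR2A; gain/loss fit vs DMSO.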

Read-out in assay [8]: Cytochrome P450 (CYP1A2), CYP1A2 (gene 1544)
As to the kind of experiment: LTEA_HepaRG_CYP1A2: Life Technologies and Expression Analysis (LTEA) Assay for Cytochrome P450 (CYP1A2) using HepaRG (AID 2283479). Put shortly: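 CYP1A2 transcript induction or loss, quantified by Fluidigm qRT-PCR against three housekeeping genes, was fitted bidirectionally against 0.5% DMSO controls. Human HepaRG cells received eight half-log concentrations from 100 uM over 48 h.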

Molecules are shown by their SMILES. Several values for one entry are separate records, joined by “and”; a condition that tells them apart may be missing. Equal entries are not always repeated. Activity calls are given as the source filed them. The calls were made as follows: active = hit-call score of the fitted dose curve at least 0.9, where 1 is the maximum; inactive = score below 0.9.

Broadly, the AC50 is the concentration at which the activity in the assay is half-maximal.

Apoptosis regulator Bcl-2 (Homo sapiens), sequence (P10415 whole entry, looked up): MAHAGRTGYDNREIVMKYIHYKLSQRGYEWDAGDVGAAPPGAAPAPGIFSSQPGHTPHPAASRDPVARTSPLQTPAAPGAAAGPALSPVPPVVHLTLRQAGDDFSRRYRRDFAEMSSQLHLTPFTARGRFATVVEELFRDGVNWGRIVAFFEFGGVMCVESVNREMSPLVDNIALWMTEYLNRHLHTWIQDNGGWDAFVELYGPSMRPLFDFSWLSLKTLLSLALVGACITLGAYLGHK
Caspase-3 (Homo sapiens), sequence (P42574 whole entry, looked up): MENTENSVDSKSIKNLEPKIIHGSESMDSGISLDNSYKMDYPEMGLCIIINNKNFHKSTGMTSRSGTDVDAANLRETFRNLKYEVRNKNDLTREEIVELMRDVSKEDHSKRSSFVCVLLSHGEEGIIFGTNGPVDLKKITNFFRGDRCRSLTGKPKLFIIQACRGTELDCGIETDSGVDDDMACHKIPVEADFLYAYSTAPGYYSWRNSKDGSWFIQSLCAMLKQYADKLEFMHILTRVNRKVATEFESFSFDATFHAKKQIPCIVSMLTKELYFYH

For `CCC(=O)C(CC(C)N(C)C)(c1ccccc1)c1ccccc1` (stereo not given), the call (in assay [1]; in assay [2]; with BCL2L11 (gene 10018); in [4]; in [5]; in assay [6]) was inactive. The call (in the assay with Caspase-3 (Homo sapiens); in assay [7]) was inactive. Moreover, the half-maximal activity concentration (AC50) in assay [3] and in [8] was 36.2 µM (active) in each case.
Take `C=CC(=O)OCCCCCC(C)C`: the molecule was classed as inactive (in assay [1]; in assay [2]; in [3]; in the assay with BCL2L11 (gene 10018); in assay [5]; in assay [6]). Moreover, the outcome (with Caspase-3 (Homo sapiens); in assay [7]) was inactive. Besides, the figures for the AC50 in assay [4] and in [8] were 0.483 µM (active) and 50 µM (active), respectively.
Regarding `Cn1sc(Cl)cc1=O`, the result (in assay [1]; in [2]; in assay [3]; with BCL2L11 (gene 10018); in [4]; in [5]) was inactive. Moreover, the outcome (in assay [6]; with Caspase-3 (Homo sapiens); in [7]; in [8]) was inactive.
Turning to `O=C(O)C(F)(F)C(F)(F)C(F)(F)C(F)(F)C(F)(F)C(F)(F)F`, the molecule was called inactive (in assay [1]; in assay [2]; in assay [3]; in the assay with BCL2L11 (gene 10018); in [4]; in assay [5]). Besides, the molecule was classed as inactive (in assay [6]; with Caspase-3 (Homo sapiens); in assay [7]; in assay [8]).
For `ClC1(Cl)C2(Cl)C3(Cl)C4(Cl)C(Cl)(Cl)C5(Cl)C3(Cl)C1(Cl)C5(Cl)C24Cl` (stereo not given), the molecule was called inactive (in assay [1]; in [2]; in [3]; in the assay with BCL2L11 (gene 10018); in assay [4]; in assay [5]). The outcome (in assay [6]; in the assay with Caspase-3 (Homo sapiens); in assay [7]) was inactive. In addition, in assay [8], the AC50 was 15.8 µM (active).
As for `CCN1CCC2(CC1)COc1cc3c(cc12)N(C(=O)c1ccc(-c2ccc(-c4nnc(C)o4)cc2C)cc1)CC3`, the outcome (in [1]; in assay [3]; with BCL2L11 (gene 10018); in [5]; in [6]; in the assay with Caspase-3 (Homo sapiens)) was inactive. The molecule was classed as inactive in assay [7] and in [8]. Further, the half-maximal activity concentration (AC50) was 21.3 µM (active) in [2] and 24.6 µM (active) in [4].
On to `O=C1C2(Cl)C3(Cl)C4(Cl)C(Cl)(Cl)C5(Cl)C3(Cl)C1(Cl)C5(Cl)C24Cl` (stereo not given), for which the call (in [1]; in [2]; with BCL2L11 (gene 10018); in assay [4]; in [6]; in assay [7]) was inactive. In addition, the half-maximal activity concentration (AC50) in assay [3] is 24.1 µM (active); in assay [5] it was 11.1 µM (active); with Caspase-3 (Homo sapiens), 92.3 µM (active); in [8] it was 8.79 µM (active).
Turning to `O=c1[nH]c(=O)[nH]c(=O)[nH]1`, the molecule was classed as inactive (in assay [1]; in [2]; in [3]; with BCL2L11 (gene 10018); in [4]; in assay [5]). The result (in assay [6]; with Caspase-3 (Homo sapiens); in assay [7]; in assay [8]) was inactive.
Turning to `NC(=O)O`, the result (in [1]; in assay [2]; in assay [3]; with BCL2L11 (gene 10018); in assay [4]; in assay [5]) was inactive. Also, the outcome (in assay [6]; with Caspase-3 (Homo sapiens); in assay [7]; in [8]) was inactive.
For `O=[N+]([O-])c1ccc(O)c([N+](=O)[O-])c1`, the molecule was classed as inactive in assay [1] and in assay [7]. Besides, the AC50 in [2] is 13.3 µM (active); in [3], 24.2 µM (active); with BCL2L11 (gene 10018) it was 13.1 µM (active); in [4], 25.3 µM (active); in assay [5] it was 12.1 µM (active); in assay [6], 12.9 µM (active). In addition, the concentration at half-maximal activity (AC50) is 7 µM (active) in the assay with Caspase-3 (Homo sapiens) and 17.2 µM (active) in assay [8].
As to `COc1cc(-c2ccc(N)c(OC)c2)ccc1N`, the call (in [1]; in [2]; in the assay with BCL2L11 (gene 10018); in assay [4]; in assay [5]; in [6]) was inactive. The result (with Caspase-3 (Homo sapiens); in [7]) was inactive. Also, the AC50 in assay [3] was 50 µM (active); in assay [8] it was 23.6 µM (active) and 25.8 µM (active).
For the molecule `Oc1cccc2cccnc12`, the result (in assay [1]; in assay [2]; in assay [3]; with BCL2L11 (gene 10018); in assay [4]; in assay [5]) was inactive. Further, the molecule was called inactive (in [6]; with Caspase-3 (Homo sapiens); in assay [7]). Besides, the AC50 in assay [8] was 7.72 µM (active).
For `C=C(C)C(=O)[O][Sn]([CH2]CCC)([CH2]CCC)[CH2]CCC`, the result in assay [1], in assay [2] and in [7] was inactive. Besides, the AC50 is 2.17 µM (active) in assay [3]; 88.3 µM (active) with BCL2L11 (gene 10018); 2.92 µM (active) in assay [4]; 2.07 µM (active) in [5]; 1.58 µM (active) in [6]; 5 µM (active) with Caspase-3 (Homo sapiens). Also, the concentration at half-maximal activity (AC50) in [8] is 0.471 µM (active).
On to `CC(C)(C)CC(C)(C)c1ccc(O)cc1`, for which the result (in assay [1]; in assay [2]; in assay [3]; with BCL2L11 (gene 10018); in [5]; in the assay with Caspase-3 (Homo sapiens)) was inactive. The molecule was called inactive in assay [7] and in assay [8]. Besides, the AC50 was 50 µM (active) in [4] and 82.8 µM (active) in assay [6].
As to `O=C(O)C(F)(F)C(F)(F)C(F)(F)C(F)(F)C(F)(F)C(F)(F)C(F)(F)C(F)(F)C(F)(F)C(F)(F)F`, the call in assay [1], in assay [2], in assay [3], in [4], in [5] and in assay [6] was inactive. Also, the molecule was classed as inactive (with Caspase-3 (Homo sapiens); in [7]). The AC50 in the assay with BCL2L11 (gene 10018) is 47.8 µM (active); in [8], 41.6 µM (active).
